# Changes are numbered by the printed parent chain; changes in the protein carry UniProt numbers. Over roughly 16,000 sequences, “ka relative to ugcaugu” has its median near 0.0091; the highest 2% begin near 0.032. The full list was thinned out, with the highest values kept by preference.
# T1: RBFOX1 RRM (Homo sapiens, UniProt Q9NWB1 109-208)
# T1 sequence: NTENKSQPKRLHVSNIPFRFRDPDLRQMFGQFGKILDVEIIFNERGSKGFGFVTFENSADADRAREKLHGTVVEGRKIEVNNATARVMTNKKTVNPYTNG
# B1: CGGGCAA (DNA:RNA)
# RNA: GGGAGACCGGAAUUCAGAUUGUCCCGGGCAAUUAAAUCCCGUCGUAGCCACCA
# DNA 1: CAATCTGAATTCCGGTCTCCC
# DNA 2: TGGTGGCTACGACGGGATT
# B2: GGGGCAG (DNA:RNA)
# RNA: B1 RNA with C25G, A31G
# DNA 1: CAATCTGAATTCCGGTCTCCC
# DNA 2: TGGTGGCTACGACGGGATT
# B3: GGGCAAA (DNA:RNA)
# RNA: B1 RNA with C25G, G28C, C29A
# DNA 1: CAATCTGAATTCCGGTCTCCC
# DNA 2: TGGTGGCTACGACGGGATT
# B4: CGGGCAG (DNA:RNA)
# RNA: B1 RNA with A31G
# DNA 1: CAATCTGAATTCCGGTCTCCC
# DNA 2: TGGTGGCTACGACGGGATT
# B5: GGGCAGU (DNA:RNA)
# RNA: B1 RNA with C25G, G28C, C29A, A30G, A31U
# DNA 1: CAATCTGAATTCCGGTCTCCC
# DNA 2: TGGTGGCTACGACGGGATT
# B6: GGGGCAA (DNA:RNA)
# RNA: B1 RNA with C25G
# DNA 1: CAATCTGAATTCCGGTCTCCC
# DNA 2: TGGTGGCTACGACGGGATT
# B7: CCAUAAU (DNA:RNA)
# RNA: B1 RNA with G26C, G27A, G28U, C29A, A31U
# DNA 1: CAATCTGAATTCCGGTCTCCC
# DNA 2: TGGTGGCTACGACGGGATT
# B8: CCUAAGA (DNA:RNA)
# RNA: B1 RNA with G26C, G27U, G28A, C29A, A30G
# DNA 1: CAATCTGAATTCCGGTCTCCC
# DNA 2: TGGTGGCTACGACGGGATT
# B9: GUAGGGA (DNA:RNA)
# RNA: B1 RNA with C25G, G26U, G27A, C29G, A30G
# DNA 1: CAATCTGAATTCCGGTCTCCC
# DNA 2: TGGTGGCTACGACGGGATT
# B10: CUCCGUG (DNA:RNA)
# RNA: B1 RNA with G26U, G27C, G28C, C29G, A30U, A31G
# DNA 1: CAATCTGAATTCCGGTCTCCC
# DNA 2: TGGTGGCTACGACGGGATT
# B11: CGGUUAU (DNA:RNA)
# RNA: B1 RNA with G28U, C29U, A31U
# DNA 1: CAATCTGAATTCCGGTCTCCC
# DNA 2: TGGTGGCTACGACGGGATT
# B12: CGCACGG (DNA:RNA)
# RNA: B1 RNA with G27C, G28A, A30G, A31G
# DNA 1: CAATCTGAATTCCGGTCTCCC
# DNA 2: TGGTGGCTACGACGGGATT
# B13: GCCACGU (DNA:RNA)
# RNA: B1 RNA with C25G, G26C, G27C, G28A, A30G, A31U
# DNA 1: CAATCTGAATTCCGGTCTCCC
# DNA 2: TGGTGGCTACGACGGGATT
# B14: CACGUUU (DNA:RNA)
# RNA: B1 RNA with G26A, G27C, C29U, A30U, A31U
# DNA 1: CAATCTGAATTCCGGTCTCCC
# DNA 2: TGGTGGCTACGACGGGATT
# B15: CGCACGU (DNA:RNA)
# RNA: B1 RNA with G27C, G28A, A30G, A31U
# DNA 1: CAATCTGAATTCCGGTCTCCC
# DNA 2: TGGTGGCTACGACGGGATT
# B16: AGCACCG (DNA:RNA)
# RNA: B1 RNA with C25A, G27C, G28A, A30C, A31G
# DNA 1: CAATCTGAATTCCGGTCTCCC
# DNA 2: TGGTGGCTACGACGGGATT
# B17: GCACCGU (DNA:RNA)
# RNA: B1 RNA with C25G, G26C, G27A, G28C, A30G, A31U
# DNA 1: CAATCTGAATTCCGGTCTCCC
# DNA 2: TGGTGGCTACGACGGGATT
# B18: GCACGGU (DNA:RNA)
# RNA: GGGAGACCGGAAUUCAGAUUGUCCGCACGGUUUAAAUCCCGUCGUAGCCACCA
# DNA 1: CAATCTGAATTCCGGTCTCCC
# DNA 2: TGGTGGCTACGACGGGATT
# B19: AGCACGU (DNA:RNA)
# RNA: B1 RNA with C25A, G27C, G28A, A30G, A31U
# DNA 1: CAATCTGAATTCCGGTCTCCC
# DNA 2: TGGTGGCTACGACGGGATT
# B20: ACGUUUU (DNA:RNA)
# RNA: B18 RNA with G25A, A27G, C28U, G29U, G30U
# DNA 1: CAATCTGAATTCCGGTCTCCC
# DNA 2: TGGTGGCTACGACGGGATT
# B21: GCACCGG (DNA:RNA)
# RNA: B18 RNA with G29C, U31G
# DNA 1: CAATCTGAATTCCGGTCTCCC
# DNA 2: TGGTGGCTACGACGGGATT
# B22: GCACGUU (DNA:RNA)
# RNA: B18 RNA with G30U
# DNA 1: CAATCTGAATTCCGGTCTCCC
# DNA 2: TGGTGGCTACGACGGGATT
# B23: CAGCACG (DNA:RNA)
# RNA: B1 RNA with G26A, G28C, C29A, A30C, A31G
# DNA 1: CAATCTGAATTCCGGTCTCCC
# DNA 2: TGGTGGCTACGACGGGATT
# Target: T1, RBFOX1 RRM
# Assay: EMSA; HiTS-Eq, 1 nM pool, 10 min; buffer printed only for the single-RNA assays: 10 mM Tris pH 7.5, 150 mM NaCl, 3.4 mM EDTA, 0.001% NP-40, 30 C
# Conditions: tags: His6 N-terminal (pET28a); label: 5' 32P
# In short: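 A pool of RNA with 7 randomized nucleotides, 5′-radiolabelled and with DNA-annealed flanks, was equilibrated at 1 nM for 10 min in 50 µL with purified RbFox RRM, wild type or mutant, across increasing protein concentrations. Free RNA was separated by 8% native PAGE, excised, reverse-transcribed, barcoded by PCR and sequenced. Relative association constants were obtained from read-count changes of each RNA species versus the control reaction and normalised to the cognate motif.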
row,Binder,binding signal
1,B1,0.0227 KA relative to UGCAUGU
2,B2,0.0491 KA relative to UGCAUGU
3,B3,0.0043 KA relative to UGCAUGU
4,B4,0.0252 KA relative to UGCAUGU
5,B5,0.0161 KA relative to UGCAUGU
6,B6,0.032 KA relative to UGCAUGU
7,B7,0.00169 KA relative to UGCAUGU
8,B8,0.00773 KA relative to UGCAUGU
9,B9,0.00497 KA relative to UGCAUGU
10,B10,0.0111 KA relative to UGCAUGU
11,B11,0.0102 KA relative to UGCAUGU
12,B12,0.0278 KA relative to UGCAUGU
13,B13,0.011 KA relative to UGCAUGU
14,B14,0.00574 KA relative to UGCAUGU
15,B15,0.0433 KA relative to UGCAUGU
16,B16,0.00835 KA relative to UGCAUGU
17,B17,0.0125 KA relative to UGCAUGU
18,B18,0.0324 KA relative to UGCAUGU
19,B19,0.0367 KA relative to UGCAUGU
20,B20,0.00473 KA relative to UGCAUGU
21,B21,0.00674 KA relative to UGCAUGU
22,B22,0.043 KA relative to UGCAUGU
23,B23,0.0261 KA relative to UGCAUGU
